Test results from PubChem BioAssay AID1529 (NMMLSC, 2009).
“And” between values parts separate entries of the source, which are not always exact repeats. Identical values can stand only once. Hit rate of the full screen: of about 290,000 compounds, about 4,200 (1.4%) were called active.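 The calls were made as follows: active = binding response more than 3 SD above or below the average of its plate-row segment, actives on both sides; inconclusive = wells at one plate position flagged as instrument error; inactive = the rest.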 This excerpt belongs to a sample that is enriched for actives. Some compounds were tested as several samples or in several runs, with calls that do not always agree.

target: Mitogen-activated protein kinase kinase kinase 3 (Homo sapiens) (UniProt Q99759); assay: compounds raising or lowering MEK5 association with MEKK3 PB1 – biochemical, wildtype MEKK3, multiplex bead flow cytometry, Alexa488-MEK5, primary screen (AID 1529); conditions: bead-based flow cytometry, Alexa488-MEK5 binding to MEKK3; at 10 µM; actives lie on both sides; 0 = blocked by unlabeled MEK5, 100 = vehicle;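 also: Alexa488 bead fluorescence after subtracting the streptavidin-only scavenger bead signal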
Sequence (Q99759 whole entry, looked up): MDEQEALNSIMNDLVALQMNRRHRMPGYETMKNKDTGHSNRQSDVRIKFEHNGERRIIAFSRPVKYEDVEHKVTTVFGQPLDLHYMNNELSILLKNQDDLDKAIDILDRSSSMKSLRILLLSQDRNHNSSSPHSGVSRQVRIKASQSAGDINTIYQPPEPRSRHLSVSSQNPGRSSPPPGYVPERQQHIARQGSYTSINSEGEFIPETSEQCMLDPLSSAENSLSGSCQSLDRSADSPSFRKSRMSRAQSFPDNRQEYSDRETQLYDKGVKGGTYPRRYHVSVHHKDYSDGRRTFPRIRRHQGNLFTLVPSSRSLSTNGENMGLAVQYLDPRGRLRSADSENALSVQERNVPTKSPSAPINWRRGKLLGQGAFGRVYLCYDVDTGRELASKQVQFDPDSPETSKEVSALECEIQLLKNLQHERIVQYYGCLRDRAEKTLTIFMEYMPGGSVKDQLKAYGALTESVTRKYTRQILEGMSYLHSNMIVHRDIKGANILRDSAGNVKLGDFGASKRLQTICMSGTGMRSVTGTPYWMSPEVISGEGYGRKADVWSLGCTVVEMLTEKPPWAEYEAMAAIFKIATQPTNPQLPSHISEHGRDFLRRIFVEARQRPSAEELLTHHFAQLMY

With CC(=O)Nc1ccc(N2CCOCC2)c(C(=O)Nc2cccc(C)c2)c1 as the molecule, how does the binding response (% of control) read?
The binding response (% of control) was 2% [inhibitor] (active).

C=CC1=C(C(=O)O)N2C(=O)[C@@H](NC(=O)/C(=N/OCC(=O)O)c3csc(N)n3)[C@H]2SC1 was tested. Which binding response (% of control) did it give?
Its binding response (% of control) is 97% (inactive).

For COc1ccc(NCCc2ccccn2)cc1, which binding response (% of control) is on record?
Its binding response (% of control) is 108% (inactive).

With CCOc1ccccc1NC(=O)COc1ccc(S(=O)(=O)N2CCCC2)cc1 as the molecule, how does the binding response (% of control) read?
The binding response (% of control) was 98% (inactive).

For CCOc1ccc(CN2CCNC(=O)C2CC(=O)NCCCC2CCCC2)cc1 (centres undefined), which binding response (% of control) is on record?
The binding response (% of control) was 102% (inactive).

For CCOC(=O)c1cc2occc2n1CC(=O)NC1CCC(C)CC1 (centres undefined), which binding response (% of control) is on record?
Its binding response (% of control) is 104% (inactive).

Which binding response (% of control) does the source give for Cc1c(C#N)c2ncn(CC#N)c(=O)c2n1-c1ccccc1 here?
Its binding response (% of control) is 122% (active).

Which binding response (% of control) does the source give for O=c1c2ccccc2c(-c2ccccc2)nn1Cc1ccccc1 here?
Its binding response (% of control) is 134% (active).

How did the binding response (% of control) turn out when NC(=O)C1=C[C@@H](c2ccc3c(c2)OCO3)C[C@@H](OCCCCO)O1 was run?
The binding response (% of control) was 102% (inactive).

CC(C)CC(=O)NC(=S)NCc1ccccc1 was tested. Which binding response (% of control) did it give?
Its binding response (% of control) is 141% (active).

How did the binding response (% of control) turn out when Cc1ccc(-c2noc(C3CCCN(C(=O)c4cccc(Cl)c4)C3)n2)o1 (centres undefined) was run?
Its binding response (% of control) is 99% (inactive).

For CC(=O)Nc1ccc(S(=O)(=O)N2CCC(C(=O)NC3CC3)CC2)cc1, which binding response (% of control) is on record?
Its binding response (% of control) is 104% (inactive).

For Cc1c(C(=O)N2CCCC2)c(S(=O)(=O)NCC(C)c2ccccc2)c(C)n1C (centres undefined), which binding response (% of control) is on record?
The binding response (% of control) was 101% (inactive).

How did the binding response (% of control) turn out when CCN1/C(=C/c2ccc3ccc(C)cc3[n+]2CC)Sc2ccccc21 was run?
The binding response (% of control) was 95% (inactive).

CN(c1ccc(C(=O)NCCC2=CCCCC2)cc1)S(C)(=O)=O was tested. Which binding response (% of control) did it give?
Its binding response (% of control) is 100% (inactive).

CCC(C)NC(=O)C1c2ccccc2Oc2ccccc21 (centres undefined) was tested. Which binding response (% of control) did it give?
Its binding response (% of control) is 71% (inactive).

C/C(=N\NC(=O)Cc1ccc(F)cc1)c1ccc(F)cc1 was tested. Which binding response (% of control) did it give?
The binding response (% of control) was 98% (inactive).

With Cc1nonc1C1CCCN1Cc1nc(-c2ccc(F)cc2F)oc1C (centres undefined) as the molecule, how does the binding response (% of control) read?
Its binding response (% of control) is 85% (inactive).

With O=C(O)CCCC(=O)Nc1ccc(Oc2cccc(C(F)(F)F)c2)nc1 as the molecule, how does the binding response (% of control) read?
The binding response (% of control) was 131% (active).

With COc1ccc(-c2[nH]ncc2CN(C)Cc2cc(C)[nH]n2)c(F)c1 as the molecule, how does the binding response (% of control) read?
The binding response (% of control) was 102% (inactive).

Which binding response (% of control) does the source give for COc1cccc(Nc2ncccc2C(=O)O)c1 here?
The binding response (% of control) was 3% [inhibitor] (active).

O=C(NC(=S)Nc1ccc(Cl)cc1Cl)C1CC1 was tested. Which binding response (% of control) did it give?
Its binding response (% of control) is 100% (inactive).

How did the binding response (% of control) turn out when CC(NC(=O)c1cc2cc(Cl)ccc2oc1=N)c1ccccc1 (centres undefined) was run?
The binding response (% of control) was 100% (inactive).

Cn1nnc2cc(C(=O)NCCC3=CCCCC3)ccc21 was tested. Which binding response (% of control) did it give?
Its binding response (% of control) is 99% (inactive).

For COc1ccc(CNC(=O)C2(CC3CC(c4ccccc4)=NO3)CCN(C(=O)c3cccc(O)c3)CC2)cc1 (centres undefined), which binding response (% of control) is on record?
The binding response (% of control) was 99% (inactive).

How did the binding response (% of control) turn out when COc1ccc2c(c1)C(=C(C#N)C#N)C(=O)N2CCc1ccccc1 was run?
Its binding response (% of control) is 96% (inactive).

Which binding response (% of control) does the source give for O=C(CSc1ccc(-c2ccc(F)cc2)nn1)Nc1ccc2c(c1)OCCO2 here?
The binding response (% of control) was 133% (active).

With COC(C[C@@H]1O[C@@H]1C(=O)[C@H](C)OCc1ccccc1)OC as the molecule, how does the binding response (% of control) read?
The binding response (% of control) was 98% (inactive).

Which binding response (% of control) does the source give for Cc1noc(C)c1S(=O)(=O)Nc1ccc(C(=O)O)cc1 here?
The binding response (% of control) was 98% (inactive).

CC1(C)Cc2cccc(OCC(N)=O)c2O1 was tested. Which binding response (% of control) did it give?
The binding response (% of control) was 100% (inactive).

For COc1ccc(C(=O)C[n+]2ccc(N)c(C)c2C)cc1, which binding response (% of control) is on record?
The binding response (% of control) was 92% (inactive).

How did the binding response (% of control) turn out when COc1ccc(CNC(=O)C2CCN(S(=O)(=O)N3CCOCC3)CC2)cc1 was run?
Its binding response (% of control) is 104% (inactive).

With Clc1cccc(Cl)c1OCCOCCNCc1ccccc1 as the molecule, how does the binding response (% of control) read?
Its binding response (% of control) is 102% (inactive).

With CN(C)C(=O)CCC(=O)N1CCCCC1C(=O)Nc1ccc(Oc2ccccc2F)cc1 (centres undefined) as the molecule, how does the binding response (% of control) read?
The binding response (% of control) was 105% (inactive).

With C=CCn1c(C(C)NC(=O)CC)nc2ccccc21 (centres undefined) as the molecule, how does the binding response (% of control) read?
The binding response (% of control) was 94% (inactive).

With COc1ccc(C)cc1NC(=O)CN(C)S(=O)(=O)c1ccc2c(c1)n(C)c(=O)c(=O)n2C as the molecule, how does the binding response (% of control) read?
Its binding response (% of control) is 101% (inactive).

COc1ccc(CCNS(=O)(=O)c2cccc([N+](=O)[O-])c2)cc1 was tested. Which binding response (% of control) did it give?
Its binding response (% of control) is 111% (inactive).

How did the binding response (% of control) turn out when O=C(CNC(=O)c1ccc(Br)o1)NCC1CCCO1 (centres undefined) was run?
The binding response (% of control) was 102% (inactive).

For CCOc1ccc(C(c2c(C)[nH][nH]c2=O)c2c(C)[nH][nH]c2=O)cc1OCC, which binding response (% of control) is on record?
The binding response (% of control) was 152% (active).

Which binding response (% of control) does the source give for Cc1c(S(=O)(=O)NC(C)c2ccccc2)c(=O)n(C)c(=O)n1C (centres undefined) here?
The binding response (% of control) was 101% (inactive).

With CC1CCN(C2=NC(=O)/C(=C/c3ccc(O)cc3)S2)CC1 as the molecule, how does the binding response (% of control) read?
Its binding response (% of control) is 100% (inactive).

With CCC1Oc2ccccc2N(CC(=O)NCCCN2CCN(CC)CC2)C1=O (centres undefined) as the molecule, how does the binding response (% of control) read?
The binding response (% of control) was 105% (inactive).

Which binding response (% of control) does the source give for COc1cccc(N2CCN(c3ccc4nnc(CCC(=O)N5CCN(C)CC5)n4n3)CC2)c1 here?
Its binding response (% of control) is 100% (inactive).

How did the binding response (% of control) turn out when O=C(O)c1ccc2c(=O)n3c(nc2c1)/C(=C/c1ccc(OC(F)F)cc1OC(F)F)CC3 was run?
Its binding response (% of control) is 103% (inactive).

How did the binding response (% of control) turn out when C=CCC1(C(=O)N(C)Cc2ccccc2)CCN(C(=O)OC(C)(C)C)CC1 was run?
The binding response (% of control) was 97% (inactive).

Which binding response (% of control) does the source give for c1ccc(-c2nnc(SCc3nc4ccccc4[nH]3)o2)cc1 here?
The binding response (% of control) was 98% (inactive).

Which binding response (% of control) does the source give for N#C/C(=C/c1ccc(N2CCOCC2)o1)C(=O)N1CCOCC1 here?
The binding response (% of control) was 94% (inactive).

How did the binding response (% of control) turn out when C=CCN(CC=C)S(=O)(=O)c1ccc(C(=O)Nc2nc3c(s2)CCc2ccccc2-3)cc1 was run?
Its binding response (% of control) is 100% (inactive).

How did the binding response (% of control) turn out when CCOc1cc(C2C(C(=O)OC)=CN(C3CCCC3)C=C2C(=O)OC)cc(Br)c1O was run?
The binding response (% of control) was 80% [inhibitor] (active).

Which binding response (% of control) does the source give for COC(=O)C(C)NC(=O)COc1ccc2ccccc2c1 (centres undefined) here?
The binding response (% of control) was 98% (inactive).

With O=C(c1cccs1)N(Cc1cc2ccccc2[nH]c1=O)CC1CCCO1 (centres undefined) as the molecule, how does the binding response (% of control) read?
Its binding response (% of control) is 99% (inactive).

For CCc1cccc(CC)c1NC(=S)NCc1ccc2[nH]c(C)cc2c1, which binding response (% of control) is on record?
The binding response (% of control) was 106% (inactive).

CCCC[C@@H]1CN=C(N)N1CCCC was tested. Which binding response (% of control) did it give?
Its binding response (% of control) is 89% (inactive).

Which binding response (% of control) does the source give for C=CCn1c(P(C)(=O)O)nc2ccccc21 here?
Its binding response (% of control) is 138% (active) and 103% (inactive).

COc1ccc2[nH]c(=O)c(CN(Cc3cccnc3)S(=O)(=O)c3ccccc3F)cc2c1 was tested. Which binding response (% of control) did it give?
The binding response (% of control) was 100% (inactive).

For COC(C[C@@H](O)C[C@@H](O)[C@H](C)OCc1ccccc1)OC, which binding response (% of control) is on record?
Its binding response (% of control) is 101% (inactive).

Cc1cccc(OCCNC(=O)CSc2ccc(C(F)(F)F)cc2[N+](=O)[O-])c1 was tested. Which binding response (% of control) did it give?
Its binding response (% of control) is 133% (active).

COc1cc2c(cc1OC)CN(C(=O)c1ccc(S(=O)(=O)N3CCCCCC3)cc1)CC2 was tested. Which binding response (% of control) did it give?
Its binding response (% of control) is 132% (active).

For COc1ccc(-c2[nH]ncc2CN(C)Cc2c(C)n[nH]c2C)c(OC)c1, which binding response (% of control) is on record?
The binding response (% of control) was 0% [inhibitor] (active).

How did the binding response (% of control) turn out when CSc1ncccc1C(=O)NC1CCCCCC1 was run?
Its binding response (% of control) is 102% (inactive).

How did the binding response (% of control) turn out when NS(=O)(=O)c1ccc2nc(NC(=O)C3=COCCO3)sc2c1 was run?
The binding response (% of control) was 100% (inactive).

How did the binding response (% of control) turn out when Cc1ccccc1Cn1c(=O)[nH]c2ccccc21 was run?
Its binding response (% of control) is 52% (inactive).

Cc1ccc(S(=O)(=O)N2CCC3(CC2)OCCO3)c(C)c1 was tested. Which binding response (% of control) did it give?
The binding response (% of control) was 101% (inactive).

Which binding response (% of control) does the source give for O=C(N/N=C/c1cccnc1)c1cc2ccccc2cc1O here?
The binding response (% of control) was 99% (inactive).
